Holding throughout (conditions): mRNA level, 48 h; actives raise or lower the signal
Read-out in assay [1]: Caspase-3 (Homo sapiens) (UniProt P42574)
Kind of assay: LTEA_HepaRG_CASP3: Life Technologies and Expression Analysis (LTEA) Assay for cysteine-aspartic acid protease (CASP3) using HepaRG (AID 2283477). In a few lines:
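HepaRG, 48 h exposure, 8 conc. (top 100 uM, half-log steps, duplicate), 0.5% DMSO vehicle; qRT-PCR of CASP3 transcript, housekeeping-normalised (ACTB/GAPDH/POLR2A); bidirectional curve fit vs DMSO baseline.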

Read-out in assay [2]: Cytochrome P450 (CYP1A2), CYP1A2 (gene 1544)
The assay can be described thus: LTEA_HepaRG_CYP1A2: Life Technologies and Expression Analysis (LTEA) Assay for Cytochrome P450 (CYP1A2) using HepaRG (AID 2283479). The method in brief: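 HepaRG, 48 h exposure, top 100 uM, half-log 8-pt, 0.5% DMSO vehicle, duplicates. Readout: TaqMan qRT-PCR of CYP1A2 mRNA, housekeeping-normalized (ACTB/GAPDH/POLR2A). Gain/loss fit relative to DMSO baseline.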

Read-out in assay [3]: cysteine-aspartic acid protease (CASP8), CASP8 (gene 841)
The assay can be described thus: LTEA_HepaRG_CASP8: Life Technologies and Expression Analysis (LTEA) Assay for cysteine-aspartic acid protease (CASP8) using HepaRG (AID 2283480). In a few lines:
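Differentiated human HepaRG cells, plated 48 h then switched to serum-free induction medium, were exposed in duplicate for 48 h to 8 half-log concentrations up to 100 uM in 0.5% DMSO. CASP8 mRNA was quantified by qRT-PCR, normalized to ACTB/GAPDH/POLR2A.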

Read-out in assay [4]: Cytochrome P450 (CYP2B6), CYP2B6 (gene 1555)
The assay can be described thus: LTEA_HepaRG_CYP2B6: Life Technologies and Expression Analysis (LTEA) Assay for Cytochrome P450 (CYP2B6) using HepaRG (AID 2283481). The method in brief:
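Read-out is CYP2B6 mRNA by TaqMan qRT-PCR, normalized to three housekeeping genes and fitted bidirectionally against 0.5% DMSO baseline. Human HepaRG cells received test chemicals for 48 h, top concentration 100 uM, half-log dilutions.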

Read-out in assay [5]: Cytochrome P450 2C19 (Homo sapiens) (UniProt P33261)
Kind of assay: LTEA_HepaRG_CYP2C19: Life Technologies and Expression Analysis (LTEA) Assay for CYP2C19 using HepaRG (AID 2283482). In a few lines: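 HepaRG, 48 h chemical exposure, 8-pt half-log series from 100 uM in 0.5% DMSO, duplicates. Readout: CYP2C19 mRNA by TaqMan qRT-PCR, housekeeping-normalized. Bidirectional fit vs DMSO baseline; phenobarbital 1mM as induction control.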

Read-out in assay [6]: CYP2C8 (gene 1558)
The assay can be described thus: LTEA_HepaRG_CYP2C8: Life Technologies and Expression Analysis (LTEA) Assay for CYP2C8 using HepaRG (AID 2283483). In a few lines: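 Differentiated human HepaRG cells were exposed for 48 h in serum-free induction medium to eight half-log concentrations up to 100 uM in 0.5% DMSO, in duplicate. CYP2C8 mRNA was measured by TaqMan qRT-PCR, normalized to ACTB, GAPDH and POLR2A, and fitted bidirectionally against DMSO.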

Read-out in assay [7]: CYP2C9 (gene 1559)
Kind of assay: LTEA_HepaRG_CYP2C9: Life Technologies and Expression Analysis (LTEA) Assay for CYP2C9 using HepaRG (AID 2283484). The method in brief:
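Differentiated human HepaRG cells were exposed 48 h in serum-free induction medium to eight half-log concentrations up to 100 uM in 0.5% DMSO. CYP2C9 mRNA was measured by qRT-PCR, normalized to ACTB, GAPDH and POLR2A, and fitted bidirectionally against DMSO.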

Read-out in assay [8]: CYP2E1 (gene 1571)
The assay can be described thus: LTEA_HepaRG_CYP2E1: Life Technologies and Expression Analysis (LTEA) Assay for CYP2E1 using HepaRG (AID 2283485). In a few lines: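 HepaRG cells in serum-free induction medium exposed 48 h to test chemicals, 8 half-log concentrations up to 100 uM in 0.5% DMSO, duplicate. CYP2E1 mRNA by qRT-PCR, normalized to ACTB, GAPDH, POLR2A; bidirectional fit versus DMSO.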

Read-out in assay [9]: CYP4A11 (gene 1579)
Kind of assay: LTEA_HepaRG_CYP4A11: Life Technologies and Expression Analysis (LTEA) Assay for CYP4A11 using HepaRG (AID 2283486). The method in brief:
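CYP4A11 transcript levels were quantified by TaqMan qRT-PCR after HepaRG human liver cells were treated for 48 hours with test chemicals (top 100 uM, half-log dilutions, 0.5% DMSO). Gain or loss of signal was fitted relative to DMSO.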

Read-out in assay [10]: Cytochrome P450 3A4 (Homo sapiens) (UniProt P08684)
The assay can be described thus: LTEA_HepaRG_CYP3A4: Life Technologies and Expression Analysis (LTEA) Assay for CYP3A4 using HepaRG (AID 2283487). In a few lines:
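CYP3A4 transcript measured by TaqMan qRT-PCR and normalized to three housekeeping genes after 48 h chemical exposure of human HepaRG cells. Top concentration 100 uM, half-log steps, 0.5% DMSO vehicle; gain or loss fitted against DMSO baseline.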

Read-out in assay [11]: DNA damage-inducible transcript 3 (DDIT3), DDIT3 (gene 1649)
The assay can be described thus: LTEA_HepaRG_DDIT3: Life Technologies and Expression Analysis (LTEA) Assay for DNA damage-inducible transcript 3 (DDIT3) using HepaRG (AID 2283488). In a few lines: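 Differentiated human HepaRG cells in serum-free induction medium were exposed in duplicate for 48 h to 8 concentrations (top 100 uM, half-log steps, 0.5% DMSO). DDIT3 mRNA measured by TaqMan qRT-PCR, normalized to ACTB/GAPDH/POLR2A; bidirectional fit versus DMSO.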

Read-out in assay [12]: Pro-epidermal growth factor (Homo sapiens) (UniProt P01133)
The assay can be described thus: LTEA_HepaRG_EGF: Life Technologies and Expression Analysis (LTEA) Assay for Epidermal growth factor (EGF) using HepaRG (AID 2283489). In a few lines: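 qRT-PCR readout of EGF transcript after 48 h chemical exposure of HepaRG cells; eight concentrations from 100 uM down in half-log steps, duplicate wells, 0.5% DMSO vehicle. Bidirectional curve fitting against DMSO baseline.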

Read-out in assay [13]: Early growth response protein 1 (EGR1) transcription factor, EGR1 (gene 1958)
The assay can be described thus: LTEA_HepaRG_EGR1: Life Technologies and Expression Analysis (LTEA) Assay for Early growth response protein 1 (EGR1) transcription factor using HepaRG (AID 2283490). The method in brief: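 Differentiated human HepaRG cells in serum-free induction medium were exposed in duplicate for 48 h to eight concentrations (top 100 uM, half-log steps) in 0.5% DMSO. EGR1 mRNA was quantified by qRT-PCR, normalized to ACTB, GAPDH and POLR2A, and fitted bidirectionally versus DMSO.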

Read-out in assay [14]: Cytochrome P450 3A7 (Homo sapiens) (UniProt P24462)
Kind of assay: LTEA_HepaRG_CYP3A7: Life Technologies and Expression Analysis (LTEA) Assay for CYP3A7 using HepaRG (AID 2283492). The method in brief: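 CYP3A7 transcript levels were read by TaqMan qRT-PCR on Fluidigm arrays after 48 h chemical exposure of human HepaRG cells, with housekeeping-gene normalisation. Eight half-log concentrations up to 100 uM in 0.5% DMSO were tested in duplicate.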

Read-out in assay [15]: CYP3A5 (gene 1577)
The assay can be described thus: LTEA_HepaRG_CYP3A5: Life Technologies and Expression Analysis (LTEA) Assay for CYP3A5 using HepaRG (AID 2283493). The method in brief: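 Differentiated HepaRG cells in serum-free induction medium were dosed 48 h with test chemicals (8-point half-log series, top 100 uM, 0.5% DMSO, duplicate). CYP3A5 mRNA measured by qRT-PCR, normalized to ACTB, GAPDH, POLR2A; bidirectional fit versus DMSO.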

Read-out in assay [16]: Fatty Acid-Binding Protein 1 (FABP1), FABP1 (gene 2168)
The assay can be described thus: LTEA_HepaRG_FABP1: Life Technologies and Expression Analysis (LTEA) Assay for Fatty Acid-Binding Protein 1 (FABP1) using HepaRG (AID 2283494). The method in brief: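 Differentiated human HepaRG cells were exposed in duplicate for 48 h in serum-free induction medium to 8-point half-log concentration series topping at 100 uM in 0.5% DMSO. FABP1 mRNA measured by TaqMan qRT-PCR, normalized to ACTB/GAPDH/POLR2A; bidirectional fit versus DMSO.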

Read-out in assay [17]: Cytochrome P450 4A22 (Homo sapiens) (UniProt Q5TCH4)
The assay can be described thus: LTEA_HepaRG_CYP4A22: Life Technologies and Expression Analysis (LTEA) Assay for Cytochrome P450 4A22 (CYP4A22) using HepaRG (AID 2283495). The method in brief: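 HepaRG, 48 h post-plating -> serum-free induction medium; dosed 48 h, duplicate, 8 conc. (100 uM top, half-log), 0.5% DMSO. Readout: CYP4A22 mRNA by qRT-PCR, ACTB/GAPDH/POLR2A normalization; gain/loss fit relative to DMSO.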

Read-out in assay [18]: Cytochrome P450 7A1 (Homo sapiens) (UniProt P22680)
The assay can be described thus: LTEA_HepaRG_CYP7A1: Life Technologies and Expression Analysis (LTEA) Assay for Cytochrome P450 7A1 (CYP7A1) using HepaRG (AID 2283496). The method in brief: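 Gene expression endpoint in human HepaRG liver cells treated for 48 h with test chemicals (up to 100 uM, 0.5% DMSO). Values come from bidirectional concentration-response fitting versus DMSO.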

Read-out in assay [19]: Ezrin (EZR), EZR (gene 7430)
The assay can be described thus: LTEA_HepaRG_EZR: Life Technologies and Expression Analysis (LTEA) Assay for Ezrin (EZR) using HepaRG (AID 2283491). The method in brief: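 HepaRG, 48 h chemical exposure, 8-pt half-log series from 100 uM, 0.5% DMSO vehicle, duplicates. Read-out: EZR mRNA by TaqMan qRT-PCR (Fluidigm array), housekeeping-normalized; bidirectional curve fit vs DMSO baseline.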

The values that follow come from PubChem BioAssay (EPA / NIEHS).

One may read the AC50 as the midpoint of the concentration-response curve, whichever way the signal moves.

Activity calls are given as the source filed them. Rule for the calls: active = hit-call score of the fitted dose curve at least 0.9, where 1 is the maximum; inactive = score below 0.9.

Sequence of Caspase-3 (Homo sapiens) (P42574 whole entry, looked up): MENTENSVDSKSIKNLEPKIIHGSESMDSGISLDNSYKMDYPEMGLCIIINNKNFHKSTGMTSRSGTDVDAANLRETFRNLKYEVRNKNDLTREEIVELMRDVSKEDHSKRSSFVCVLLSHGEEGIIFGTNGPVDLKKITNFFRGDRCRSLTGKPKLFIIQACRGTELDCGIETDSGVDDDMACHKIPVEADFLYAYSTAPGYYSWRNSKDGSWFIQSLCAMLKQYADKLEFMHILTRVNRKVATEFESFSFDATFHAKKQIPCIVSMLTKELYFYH
Sequence of Cytochrome P450 3A4 (Homo sapiens) (P08684 whole entry, looked up): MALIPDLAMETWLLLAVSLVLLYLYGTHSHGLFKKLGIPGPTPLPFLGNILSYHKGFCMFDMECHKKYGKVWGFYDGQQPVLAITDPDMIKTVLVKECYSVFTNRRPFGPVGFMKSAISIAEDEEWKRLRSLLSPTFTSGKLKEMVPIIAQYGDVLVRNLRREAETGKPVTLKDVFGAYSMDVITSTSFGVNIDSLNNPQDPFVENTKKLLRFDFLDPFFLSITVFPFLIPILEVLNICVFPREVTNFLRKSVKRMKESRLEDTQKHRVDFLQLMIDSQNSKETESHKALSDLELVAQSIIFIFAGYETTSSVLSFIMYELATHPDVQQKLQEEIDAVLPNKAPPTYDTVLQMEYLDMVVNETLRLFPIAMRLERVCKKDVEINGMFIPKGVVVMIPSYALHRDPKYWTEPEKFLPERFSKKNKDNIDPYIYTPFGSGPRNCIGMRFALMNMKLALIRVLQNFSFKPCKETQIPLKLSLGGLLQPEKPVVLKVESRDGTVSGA
Sequence of Cytochrome P450 3A7 (Homo sapiens) (P24462 whole entry, looked up): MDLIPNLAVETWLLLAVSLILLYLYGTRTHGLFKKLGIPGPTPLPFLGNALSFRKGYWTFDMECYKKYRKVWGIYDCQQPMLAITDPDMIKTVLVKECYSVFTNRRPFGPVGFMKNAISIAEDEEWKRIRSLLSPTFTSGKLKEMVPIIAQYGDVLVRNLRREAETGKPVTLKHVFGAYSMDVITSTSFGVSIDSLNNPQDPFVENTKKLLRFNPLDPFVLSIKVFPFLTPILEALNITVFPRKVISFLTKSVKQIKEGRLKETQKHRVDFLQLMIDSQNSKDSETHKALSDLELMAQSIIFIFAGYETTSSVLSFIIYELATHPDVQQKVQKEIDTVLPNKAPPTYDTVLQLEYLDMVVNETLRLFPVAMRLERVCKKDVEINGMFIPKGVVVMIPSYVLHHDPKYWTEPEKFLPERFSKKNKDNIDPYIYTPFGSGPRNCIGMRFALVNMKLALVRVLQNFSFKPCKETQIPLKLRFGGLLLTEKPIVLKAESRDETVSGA
Sequence of Cytochrome P450 2C19 (Homo sapiens) (P33261 whole entry, looked up): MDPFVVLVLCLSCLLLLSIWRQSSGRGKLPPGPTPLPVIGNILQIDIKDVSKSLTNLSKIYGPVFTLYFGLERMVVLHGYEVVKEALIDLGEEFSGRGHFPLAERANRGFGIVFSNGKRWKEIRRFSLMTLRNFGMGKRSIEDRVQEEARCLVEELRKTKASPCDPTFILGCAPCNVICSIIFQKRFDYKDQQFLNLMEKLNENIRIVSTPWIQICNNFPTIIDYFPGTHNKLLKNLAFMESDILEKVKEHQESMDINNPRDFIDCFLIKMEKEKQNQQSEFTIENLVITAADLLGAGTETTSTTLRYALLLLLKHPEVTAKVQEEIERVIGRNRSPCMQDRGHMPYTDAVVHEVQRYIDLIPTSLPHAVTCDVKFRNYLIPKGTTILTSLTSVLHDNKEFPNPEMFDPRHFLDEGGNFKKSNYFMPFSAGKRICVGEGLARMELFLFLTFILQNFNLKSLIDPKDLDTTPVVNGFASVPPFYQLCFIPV

Regarding `NCCO`, the call in [1], in assay [2], in assay [3], in assay [4], in assay [5] and in [6] was inactive. In addition, the compound was called inactive in assay [7], in assay [8], in assay [9], in assay [10], in assay [11] and in assay [12]. For the same compound, the compound was called inactive in assay [13], in [14], in [15], in [16], in [17] and in [18].

Consider `Cc1nc(-c2ccc3c(c2)CCN(CCC2CCC(NC(=O)/C=C/c4ccc(F)cc4)CC2)CC3)no1` (configuration not stated), for which the compound was called inactive in assay [1], in assay [2], in [3], in [4], in [5] and in assay [6]. Also, the compound was called inactive in assay [7], in assay [8], in assay [9], in assay [10], in [11] and in [12]. Besides, the result in [13], in [14], in [15], in [16], in assay [17] and in assay [18] was inactive.

As to `C1CCC(SSC2CCCCC2)CC1`, the compound was classed as inactive in assay [1], in [2], in assay [3], in assay [4], in [5] and in [6]. The compound was called inactive in [7], in assay [8], in [9], in assay [10], in assay [11] and in [12]. Also, the result in assay [13], in assay [19], in assay [14], in assay [15], in assay [16] and in [17] was inactive. For the same compound, the compound was called inactive in assay [18].

With `CCOC(=O)C(C)(C)Oc1ccc(Cl)cc1`, the compound was called inactive in assay [1], in assay [2], in assay [3], in assay [4], in assay [6] and in [7]. Also, the result in [8], in assay [11], in [12], in assay [13], in [19] and in [14] was inactive. The compound was called inactive in assay [15], in assay [16] and in assay [18]. Also, the AC50 in assay [9] is 27.6 µM (active); in [17], 25.7 µM (active).
